Assay outcomes deposited in PubChem BioAssay by NMMLSC.
BoNT-A LC inh2 = blocks Botulinum neurotoxin A light chain protease; multiplex microsphere protease substrate cleavage, flow cytometry; hit rate 0.17% among 360,000; inhibition, % at 10 µM; AID 588499
BoNT F protease = blocks Botulinum neurotoxin F light chain protease; Multiplex microsphere protease cleavage assay, flow cytometry; inhibition, % at 10 µM; hit rate 0.22% among 360,000; AID 588497; in the data active = inhibition above about 35%, passing the limit was not always enough; inconclusive = no clear call, values can overlap the other calls
Anthrax LF prot = anthrax lethal factor protease inhibition; inhibition, % at 10 µM; hit rate 0.12% among 360,000; AID 588501; multiplex microsphere protease cleavage assay, LF; P15917
Target sequence (P15917 whole entry, looked up): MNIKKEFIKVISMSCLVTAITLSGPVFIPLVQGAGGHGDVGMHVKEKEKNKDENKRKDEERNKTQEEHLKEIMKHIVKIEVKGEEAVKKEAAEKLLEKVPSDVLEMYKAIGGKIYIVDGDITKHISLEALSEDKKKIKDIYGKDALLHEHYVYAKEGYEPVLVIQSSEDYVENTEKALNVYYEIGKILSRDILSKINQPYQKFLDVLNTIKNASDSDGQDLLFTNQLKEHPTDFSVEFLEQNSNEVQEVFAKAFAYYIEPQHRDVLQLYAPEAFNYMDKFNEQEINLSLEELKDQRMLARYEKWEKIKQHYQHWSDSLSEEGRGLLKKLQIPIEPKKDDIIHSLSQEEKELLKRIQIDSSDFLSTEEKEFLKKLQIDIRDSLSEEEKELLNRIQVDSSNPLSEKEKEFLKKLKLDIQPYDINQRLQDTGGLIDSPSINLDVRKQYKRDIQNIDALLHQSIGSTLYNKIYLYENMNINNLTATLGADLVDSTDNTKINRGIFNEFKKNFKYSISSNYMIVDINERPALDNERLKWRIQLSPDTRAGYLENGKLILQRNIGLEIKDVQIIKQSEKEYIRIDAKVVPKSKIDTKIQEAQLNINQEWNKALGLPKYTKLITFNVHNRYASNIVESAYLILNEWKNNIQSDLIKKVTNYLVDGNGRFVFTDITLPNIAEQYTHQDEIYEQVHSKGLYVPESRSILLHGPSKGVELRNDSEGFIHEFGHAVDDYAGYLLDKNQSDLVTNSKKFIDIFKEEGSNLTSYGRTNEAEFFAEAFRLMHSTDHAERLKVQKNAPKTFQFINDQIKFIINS
Bead autofluor = counter-screen for toxin protease inhibitors: compound fluorescence. fluorescence intensity (no concentration beside the values). compound autofluorescence counterscreen, microsphere flow cytometry; active compounds read high. AID 624483. hit rate 3.1% among 360,000; in the data active = fluorescence intensity above about 16000; inconclusive = no clear call, values can overlap the other calls
Large screens that a line does not name were inactive. Only some compounds are listed: those with a hit (about 3.5% of all), similar ones and a draw of the others. Cut-off read from the data, not from the text of the source, unless noted: active = inhibition above about 30%; inconclusive = no clear call, values can overlap the other calls; inactive = below that.

Cc1ccc(NCC2(N=Cc3ccccc3)OC(CO)C(O)C2O)cc1 (stereo not drawn)	none
CNc1c([N+](=O)[O-])cnn1-c1ccccc1Cl	Bead autofluor 23635
CC(=O)c1ccc(NC(=O)CN(c2c(C)cccc2C)S(C)(=O)=O)cc1	BoNT F protease inconclusive
O=C(CSc1nnc(-c2ccccc2O)o1)N1CCc2ccccc2C1	BoNT-A LC inh2 inconclusive, Bead autofluor 20351
CCC(C)(C)NC(=O)C(Sc1ccccc1)c1ccccc1 (stereo not drawn)	none
CC(C)(C)OC(=O)N(Cc1ccccc1)Cc1ccccc1OCc1cccc(NC(=O)c2ccccc2)c1	none
COc1cc(NC(=S)NC(C)=O)ccc1NC(=O)C(C)C	Bead autofluor 16967
COc1ccc(CN2C(=O)/C(=C/c3ccncc3)SC2=S)cc1	none
COC(=O)Cn1c(=O)n(CCc2ccccc2)c(=O)c2c3c(sc21)CCCC3	none
O=C(NN=C1CCCC1)c1cc(Cl)cc(Cl)c1O	none
Cc1ccc(C(=O)/C=C/c2ccc(-c3ccc(C)cc3)o2)cc1	BoNT-A LC inh2 41
O=Cc1cccn1Cc1ccc(Cl)cc1Cl	Bead autofluor 23592
O=C(NCCc1ccccc1)C(=O)NCC1CCCN1S(=O)(=O)c1cccs1 (stereo not drawn)	Bead autofluor inconclusive
Cc1ccc(NC(=O)N/C=C/c2ccco2)cc1C	BoNT-A LC inh2 inconclusive, Bead autofluor 21513
Cc1cc(C(=O)OCC(=O)Nc2cccnc2Cl)c2ccccc2n1	none
CS(=O)(=O)N(CC(=O)Nc1ccccc1Sc1ccccc1)C1CCCCC1	BoNT-A LC inh2 inconclusive, Bead autofluor 22169
Cc1cc2c(C)ccc(C)c2nc1SCC(=O)c1cccs1	none
Cc1ccc(C(=O)CCC(=O)CCC(=O)O)cc1	none
COc1cccc(C(O)c2ncc(-c3ccc(C(F)(F)F)cc3)[nH]2)c1 (stereo not drawn)	none
Cc1ccc(NC(=O)C2CCCN2C(=O)Oc2ccccc2)cc1C (stereo not drawn)	Bead autofluor 17854
COc1ccc(N(CC(=O)NCc2cccc(OC)c2)S(=O)(=O)c2c(C)noc2C)cc1	Bead autofluor 20088
O=C(CCNC(=O)c1ccc(Br)o1)NCc1ccccc1Cl	none
Cc1ccccc1-n1nnnc1-c1ccccc1	Bead autofluor 23616
C=CCNC(=O)CN(Cc1ccccc1)S(=O)(=O)c1ccccc1	none
COc1ccc(S(=O)(=O)Oc2ccc3c(c2)O/C(=C\c2cccnc2)C3=O)cc1	BoNT-A LC inh2 inconclusive, Bead autofluor 23126
O=C(COc1cc2oc(=O)cc(-c3ccccc3)c2cc1Cl)NC(Cc1c[nH]c2ccc(O)cc12)C(=O)O (stereo not drawn)	none
O=C(NCc1cccnc1)C1CCCN(Cc2cnn(-c3ccccc3)c2-n2cccc2)C1 (stereo not drawn)	Bead autofluor 23887
O=C(CC(O)c1ccncc1)c1ccccc1O (stereo not drawn)	none
O=C(O)c1c2c(nc3ccc(F)cc13)CCC2	Bead autofluor 20799
CCOC(=O)N1CCN(C(=O)c2oc3ccc(S(=O)(=O)N4CCCCC4)cc3c2C)CC1	Bead autofluor 18639
Cc1ccc(N2CCN(S(=O)(=O)c3ccc4oc(=O)ccc4c3)CC2)c(C)c1	none
COc1ccc(C2=NN(C)C(=NCc3ccccc3)SC2)cc1	Bead autofluor 24219
CCOC(=O)C1=NN(c2ccccc2C)C2=NC(C)=C(C(=O)OC)C(c3cccs3)N12 (stereo not drawn)	Bead autofluor 17523
Oc1c(C=C2N=c3ccccc3=N2)sc(=S)n1C1CCCC1	BoNT-A LC inh2 70, Anthrax LF prot 39
OC(C#CCN1CCCCC1)c1ccccc1 (stereo not drawn)	none
Cc1c(CN2CCCCC2C)c(=O)n(-c2ccccc2)n1C (stereo not drawn)	BoNT-A LC inh2 inconclusive, Bead autofluor 22027
CN1CCN(C(=O)CNc2ccc(C(F)(F)F)cc2[N+](=O)[O-])CC1	none
CC(C)CCP(=O)(O)c1ccccc1	Bead autofluor 22957
NC(=O)CC(NC(=O)c1cccc(Br)c1)c1ccc(NC2CCCCCCCCCCC2)c([N+](=O)[O-])c1 (stereo not drawn)	none
CCCCn1nnc(NC(=O)C(c2ccccc2)c2ccccc2)n1	none
Cc1cccc(NC(=O)c2cnc3n(c2=O)CCS3)c1	BoNT-A LC inh2 inconclusive, Bead autofluor 20823
Cc1ccc(CN(C(=O)c2csnn2)C(C(=O)NC2CCCC2)c2ccco2)cc1 (stereo not drawn)	none
COc1cc(C2Nc3ccc4ncccc4c3C3=C2C(=O)CC(C)(C)C3)cc(OC)c1O (stereo not drawn)	Bead autofluor 23335
Nc1ccc(-c2c3ccccc3nc3ccccc23)cc1	BoNT F protease inconclusive
Cc1ccccc1NC(=O)NCCN1C(=O)C2C3C=CC(C3)C2C1=O (stereo not drawn)	none
COc1cc(NC(=O)CSc2nc3ccccc3c(=O)n2C)ccc1NC(=O)c1ccco1	Bead autofluor 17911
COc1cccc(C2C(C(=O)Nc3ccc(C)cc3C)=C(C)Nc3ncnn32)c1OC (stereo not drawn)	Bead autofluor 19983
O=C(O)C1OC1(c1ccccc1Cl)c1ccccc1Cl (stereo not drawn)	none
Cc1ccccc1C(=O)NC1CCN(CC(=O)Nc2nccs2)CC1	BoNT-A LC inh2 inconclusive, Bead autofluor 20345
Cc1ccnc(SCC(=O)N2CCN(c3ccccc3)CC2)n1	Bead autofluor 21477
CCN1CNC(=S)N(c2cc(C)ccc2C)C1	BoNT-A LC inh2 inconclusive, Bead autofluor 21089
Cc1cc(NC(=O)CSc2ccc(Cl)cc2)no1	Bead autofluor 22791
CC1CN(C(=O)Nc2ccc3c(c2)OCO3)CC(C)O1 (stereo not drawn)	Bead autofluor 20354
CC(=O)c1ccc(OCC(O)CN2CCN(c3ccc(F)cc3)CC2)cc1 (stereo not drawn)	BoNT F protease inconclusive
Cc1ccc(C(C)C)c(OCCCN2C(=O)NC(C)(C)C2=O)c1	none
O=C(CCc1ccccc1)n1nc(-c2ccccc2)nc1NCc1ccco1	Bead autofluor 23164
CCCSc1nc(C)cc(=O)[nH]1	BoNT F protease inconclusive
CCN(CC)c1ccc(/C=C/[N+](=O)[O-])cc1	BoNT-A LC inh2 65.9, Anthrax LF prot 35.1
O=C(N/N=C/c1ccc(F)cc1)c1cccc(NC(=O)c2ccccc2Cl)c1	none
CC(=NNC(=S)SCc1ccccc1)c1ccccn1	BoNT-A LC inh2 41.8, BoNT F protease 83.1, Anthrax LF prot 56.9
COc1ccc(C(=O)Nn2cc3c(c2-c2ccccc2)c(=O)n(C)c(=O)n3C)cc1	Bead autofluor 20615
CN(C)S(=O)(=O)c1ccc(C(=O)N(c2ccccn2)c2ccccn2)cc1	Bead autofluor 22500
Oc1cccc2ccc(Nc3ccccn3)nc12	Anthrax LF prot 34
O=S(=O)(N=S(N1CCCCC1)N1CCCCC1)c1ccccc1	BoNT-A LC inh2 inconclusive, Bead autofluor 19826
CCOC(=O)c1nnn(-c2nonc2N)c1CSc1ccccc1	Bead autofluor 22923
